About 83,000 compounds went through this panel and 20% of them were active in at least one assay; those are over-represented in the sample as a whole.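 The test compound was applied at a single concentration to cells in 96-well plates for 48 hours, and percent growth was recorded.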 A number with no mark means an inactive call. Activity calls are given as the source filed them. The calls were made as follows: active = growth percent below 10; inactive = the rest.
What was measured:
Test in all cases: NCI-60 one-dose screen, 48 h (100 = growth as untreated, 0 = no growth, -100 = all killed)
Conditions in all cases: 10 µM
[1] = tested on: RPMI-8226 leukemia
[2] = tested on: OVCAR-8 ovarian
[3] = tested on: OVCAR-5 ovarian
[4] = tested on: OVCAR-4 ovarian
[5] = tested on: SK-OV-3 ovarian
[6] = tested on: IGROV1 ovarian
[7] = tested on: OVCAR-3 ovarian
[8] = tested on: HS 578T breast
[9] = tested on: NCI/ADR-RES ovarian
[10] = tested on: T-47D breast
[11] = tested on: BT-549 breast
[12] = tested on: MDA-MB-435 melanoma
[13] = tested on: SW-620 colon
[14] = tested on: MCF7 breast
[15] = tested on: HCT-116 colon
[16] = tested on: HCC-2998 colon
[17] = tested on: KM12 colon

SMILES	growth [1]	growth [2]	growth [3]	growth [4]	growth [5]	growth [6]	growth [7]	growth [8]	growth [9]	growth [10]	growth [11]	growth [12]	growth [13]	growth [14]	growth [15]	growth [16]	growth [17]
COc1cc(-c2nc(-c3nnc(-c4ccc(F)c(Cl)c4)o3)c3ccccn23)cc(OC)c1OC	35.3%	-28.2% (active)	67.6%	-40.4% (active)	-4.85% (active)	72.9%	22.3%	58.6%	21%	30.4%	2.74% (active)	49.8%	58.7%	15.5%	-31.5% (active)	64.1%	5.68% (active)
O=C1/C(=C/c2ccc([N+](=O)[O-])o2)Oc2ccccc21	-0.688% (active)	2.87% (active)	8.57% (active)	-68.6% (active)	84%	-22.7% (active)	-69.7% (active)	57.3%	14.8%	8.17% (active)	-51.3% (active)	-70.9% (active)	-77.6% (active)	7.13% (active)	-56% (active)	-1.7% (active)	48.3%
Clc1ccc(/C=C2\CCCC3=C2N=C2SC=NN2C3c2ccc(Cl)cc2)cc1 (stereo not drawn)	-12.1% (active)	91.4%	107%	92.1%	109%	104%	112%	96.6%	102%	88.2%	117%	76.7%	94.1%	23.7%	5.7% (active)	77.2%	83.9%
COc1ccc(-c2nnc(-c3c(-c4ccccc4)nc4ncccn34)o2)cc1OC	94.8%	99%	91.7%	93.1%	95.9%	98.5%	108%	98.3%	101%	87.2%	88.6%	117%	109%	102%	103%	106%	100%
Cc1occc1-c1nnc(SCC(=O)c2ccc(NC(=O)CC(C)C)cc2)o1	77.7%	57%	105%	122%	121%	69.1%	104%	119%	104%	102%	108%	97.9%	108%	107%	109%	74.5%	99.4%
COc1ccc(Nc2cc(C)nc(NCCCNc3ccnc4cc(Cl)ccc34)n2)cc1	-58.8% (active)	-8.6% (active)	18.3%	4% (active)	-25.3% (active)	29.7%	-82.1% (active)	-53.9% (active)	29%	-94.7% (active)	-82.9% (active)	-92.4% (active)	-56.7% (active)	-48.8% (active)	-96.6% (active)	-70% (active)	20%
COC(=O)C1=NNC(=S)N(c2cc(C)[nH]n2)C(=O)C1	98.5%	101%	108%	104%	97.9%	99.9%	108%	105%	99%	90.2%	107%	99.4%	102%	96%	99.2%	93.6%	102%
CC12O[C@H](C[C@@H](OC(=O)c3ccccc3)[C@H]1O)n1c3ccccc3c3c4c(c5c6ccccc6n2c5c31)C(=O)NC4=O	54.6%	86.5%	59.3%	84.5%	12.6%	62%	103%	69.3%	77.8%	59.3%	84.8%	60.2%	60.2%	69.3%	70.1%	87.2%	19.3%
Cc1nc2ccccc2c(N)c1-c1cc(C)c2c(C)nc3ccccc3c2n1	-40.9% (active)	-29.4% (active)	32.4%	-64.1% (active)	96.7%	-92% (active)	-96.6% (active)	-32.3% (active)	43.8%	-20.4% (active)	58.2%	69.4%	-65.7% (active)	31.2%	-82.1% (active)	-35% (active)	-83.2% (active)
COc1cc(Cl)cc(-c2nn(-c3cccc(NC(=O)Nc4ccc(Cl)c(Cl)c4)c3)cc2-c2ccncc2)c1	-4.44% (active)	1.93% (active)	37.8%	13.3%	14.2%	36.7%	4.12% (active)	28.5%	8.59% (active)	18.6%	29.4%	0.46% (active)	13.3%	4.66% (active)	9.22% (active)	26.7%	14.3%
Cc1cccc(C)c1NC(=O)c1sc2nc3c(cc2c1N)C(=O)CCC3	96%	97.9%	97.6%	101%	22.5%	89.4%	100%	93.2%	87.6%	92.8%	90.7%	13%	72.2%	54.6%	90.6%	72.5%	56.3%
CN(C)C=Nc1cc(Cl)ccc1Cl	98.9%	114%	104%	99.9%	110%	118%	113%	117%	107%	108%	112%	97.9%	103%	101%	104%	108%	110%
CC(C)(C#N)Nc1ccccc1	105%	105%	100%	99.5%	106%	121%	124%	105%	116%	102%	108%	96.1%	112%	93.4%	101%	119%	115%
COc1ccc(-c2nc3sccn3c2-c2nc3c([nH]2)C(=O)c2ccccc2C3=O)cc1	74.7%	96.2%	89.8%	84.1%	109%	105%	114%	90.6%	86.5%	72%	112%	95.9%	101%	83.8%	91%	95.7%	103%
CN(C)CCN1C(=O)c2cccc3c(-c4ccc5ncn(C6CCCCC6)c5c4)ccc(c23)C1=O	7.51% (active)	14.7%	35.8%	30.8%	23%	20.4%	37.6%	40.8%	20.1%	27.8%	56.5%	39.9%	21.4%	12.1%	8.6% (active)	39.8%	24.8%
COc1ccc(-c2nsc3c2NC(=O)CC3c2ccc(F)cc2)cc1 (stereo not drawn)	39.6%	46.1%	40.3%	90.8%	35.2%	56.2%	23.9%	66.6%	5.04% (active)	22.2%	28%	-56.1% (active)	21.4%	22%	19.5%	56.7%	22.2%
COc1ccc(Cn2c(C(N)=O)cc3c2-c2nc(N)ncc2CCC3)cc1	85.5%	98.6%	87.7%	99.7%	104%	101%	107%	91.3%	110%	104%	109%	97.2%	91.3%	92.7%	101%	104%	97.5%
Nc1ccccc1NC(=O)CCCCC(=O)Nc1ccc2c(c1)/C(=C/c1ccc[nH]1)C(=O)N2	56.2%	78.5%	96.5%	52.1%	72.5%	59.8%	65.8%	52.3%	107%	59.6%	33.9%	68.8%	91.3%	35%	82.7%	87.5%	15.9%
COc1ccc([N+](=O)[O-])c(C(=O)O)c1	110%	101%	102%	102%	99.1%	108%	102%	98.1%	110%	93.3%	102%	97.9%	101%	93.8%	103%	106%	100%
